A number with no mark means an inactive call. Records with an inconclusive call do not appear. Activity calls are given as the source filed them. Unless noted, calls follow the shape of the dose curve; as a rule, active = well fitted curve in either direction with a large enough effect (not every such curve was filed as active); inconclusive = small, poorly fitted or top-dose-only effect, or another doubt; inactive = flat fitted curve, though single readings scatter.
Key:
[1] = target: Lysosomal acid glucosylceramidase (Homo sapiens) (UniProt P04062); test: Glucocerebrosidase-p2 (AID 348; in the data active = potency below about 10 µM; also: potency is read from the fitted curve at half-maximal effect); conditions: purified GBA, blue fluorogenic substrate, 40 min
Sequence of Lysosomal acid glucosylceramidase (Homo sapiens) (P04062 whole entry, looked up): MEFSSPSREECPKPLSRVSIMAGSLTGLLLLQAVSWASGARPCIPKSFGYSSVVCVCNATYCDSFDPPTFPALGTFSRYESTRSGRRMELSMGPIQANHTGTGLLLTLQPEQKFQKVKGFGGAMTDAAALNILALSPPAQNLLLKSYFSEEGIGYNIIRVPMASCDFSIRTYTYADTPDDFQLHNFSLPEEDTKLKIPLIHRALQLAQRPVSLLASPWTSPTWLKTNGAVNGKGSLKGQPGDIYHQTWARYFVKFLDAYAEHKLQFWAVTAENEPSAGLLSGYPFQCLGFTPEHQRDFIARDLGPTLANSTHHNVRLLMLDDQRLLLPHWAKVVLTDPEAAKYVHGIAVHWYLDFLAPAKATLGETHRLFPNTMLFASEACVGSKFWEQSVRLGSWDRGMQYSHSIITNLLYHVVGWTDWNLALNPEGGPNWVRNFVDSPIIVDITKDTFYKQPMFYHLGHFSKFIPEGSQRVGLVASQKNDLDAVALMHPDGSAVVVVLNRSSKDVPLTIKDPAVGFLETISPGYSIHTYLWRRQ
In short: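 Normal human glucocerebrosidase (0.2 nM) with blue fluorogenic substrate (80 uM final) in citrate/phosphate pH 5.9 with 10mM sodium taurocholate, 0.01% tween-20; 40 min RT, NaOH/glycine stop; fluorescence Ex 365/Em 440; AC50 from a titration from 0.6 nM upwards.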

[2] = AP1 Signaling Pathway (AID 357); conditions: ME-180 AP-1-bla reporter, EGF-induced, beta-lactamase ratio, 5 h; at 7.69 µM (top of the series) unless noted;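 also: ME-180 reporter cells stimulated with EGF at its EC50 level; % is scaled to controls: 0 for no effect and ±100 for the full control effect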
In short: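 Cells are seeded overnight, exposed to compound titrations and an EC50 level of EGF for 5 hours at 37 °C, then loaded with CCF4 dye for 2.5 hours. Beta-lactamase activity under the AP-1 element is read as a blue/green ratio.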

[3] = target: Cytochrome P450 1A2 (Homo sapiens) (UniProt P05177); test: p450-cyp1a2 (AID 410; calls by dose curve; also: potency is read from the fitted curve at half-maximal effect;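 as to activity change, negative = inhibition: -100% = full effect of reference inhibitor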); conditions: recombinant CYP1A2, luciferin-ME demethylation, luminescence; series mostly up to 11.4 µM
Sequence of Cytochrome P450 1A2 (Homo sapiens) (P05177 whole entry, looked up): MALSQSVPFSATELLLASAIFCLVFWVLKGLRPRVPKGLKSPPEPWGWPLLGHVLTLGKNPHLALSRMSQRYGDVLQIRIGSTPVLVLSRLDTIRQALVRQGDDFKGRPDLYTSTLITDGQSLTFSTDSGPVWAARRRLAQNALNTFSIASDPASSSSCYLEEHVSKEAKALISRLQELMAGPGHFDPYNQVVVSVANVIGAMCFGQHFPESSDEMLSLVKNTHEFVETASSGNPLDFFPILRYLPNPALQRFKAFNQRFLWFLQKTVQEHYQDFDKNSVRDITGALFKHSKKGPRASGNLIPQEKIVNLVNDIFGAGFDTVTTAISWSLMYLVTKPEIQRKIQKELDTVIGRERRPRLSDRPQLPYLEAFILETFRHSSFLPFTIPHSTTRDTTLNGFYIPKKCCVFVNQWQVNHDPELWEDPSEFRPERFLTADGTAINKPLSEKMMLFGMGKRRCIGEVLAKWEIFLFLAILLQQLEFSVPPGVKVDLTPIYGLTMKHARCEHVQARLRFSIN
In short: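 20nM CYP1A2, 100uM Luciferin-ME (=Km), 100mM KPO4; cpd 10 min RT; +NADPH regen, 60 min RT; stop/detect 20 min; luminescence. Normalized to furafylline 57 uM = full inhibition.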

[4] = NFAT Signaling Pathway (AID 444); conditions: Jurkat NFAT-bla M1, carbachol, beta-lactamase ratio, 5 h; at 7.69 µM (top of the series) unless noted;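 also: carbachol stimulus at about its EC50 of 1 µM final; % is scaled to controls: 0 for no effect and ±100 for the full control effect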
In short: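 Jurkat cells carrying an NFAT-driven β-lactamase reporter and co-transfected muscarinic M1 receptor were treated with compound plus carbachol (1 uM final, an EC50 level) for 5 h at 37 °C. CCF4 loading followed for 1 h at RT; 460/530 nm ratio gave %activity.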

[5] = target: Glucocorticoid receptor (Homo sapiens) (UniProt P04150); test: GR-GFP Redistribution (AID 450;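 active = compounds whose dose series gives a full or clear partial fitted curve of increased nuclear translocation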; also: potency is read from the fitted curve at half-maximal effect); conditions: U2OS GR-GFP nuclear translocation, laser cytometry, 2 h
Sequence of Glucocorticoid receptor (Homo sapiens) (P04150 whole entry, looked up, the tested form may be a part): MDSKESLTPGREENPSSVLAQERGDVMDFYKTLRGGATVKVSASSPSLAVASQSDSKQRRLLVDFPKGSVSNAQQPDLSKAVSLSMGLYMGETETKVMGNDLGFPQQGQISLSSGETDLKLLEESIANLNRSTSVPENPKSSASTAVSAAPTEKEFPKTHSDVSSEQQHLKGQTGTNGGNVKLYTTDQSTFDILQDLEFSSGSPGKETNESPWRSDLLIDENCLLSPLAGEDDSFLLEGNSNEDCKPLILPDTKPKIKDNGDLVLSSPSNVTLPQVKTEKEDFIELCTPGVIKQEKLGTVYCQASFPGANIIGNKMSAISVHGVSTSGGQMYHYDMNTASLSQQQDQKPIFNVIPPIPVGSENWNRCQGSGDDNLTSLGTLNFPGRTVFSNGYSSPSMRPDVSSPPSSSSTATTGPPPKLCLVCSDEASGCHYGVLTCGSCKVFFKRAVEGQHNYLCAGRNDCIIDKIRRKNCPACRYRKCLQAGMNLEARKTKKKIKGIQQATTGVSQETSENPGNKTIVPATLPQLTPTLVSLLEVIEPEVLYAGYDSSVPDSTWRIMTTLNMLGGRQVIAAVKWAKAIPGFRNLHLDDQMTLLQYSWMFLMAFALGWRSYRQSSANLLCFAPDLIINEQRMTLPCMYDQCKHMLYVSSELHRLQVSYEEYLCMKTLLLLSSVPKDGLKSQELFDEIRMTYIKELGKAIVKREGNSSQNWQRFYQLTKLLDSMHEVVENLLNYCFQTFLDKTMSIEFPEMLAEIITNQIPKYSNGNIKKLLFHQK

[6] = target: Glucocorticoid receptor (Homo sapiens) (UniProt P04150); test: GR-EFC Redistribution (AID 451; calls by dose curve; also: potency is read from the fitted curve at half-maximal effect); conditions: CHO-K1 GR-EFC translocation, beta-gal luminescence, 2 h
In short: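 CHO-K1 cells stably expressing nuclear-localized β-gal enzyme acceptor and GR fused C-terminally to the enzyme donor fragment; ligand-driven nuclear translocation restores β-gal by complementation. Compounds titrated up to 46 uM final, 2 h at 37 °C; luminescence read.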

[7] = target: 3',5'-cyclic-AMP phosphodiesterase 4B (Homo sapiens) (UniProt Q07343); test: qHTS Assay for Inhibitors of PDE-IV (AID 607; active = well fitted activation curve with a large enough effect in the main read-out, with a control signal flat, not every such curve was filed as active; also: % of control where 0% means no effect); conditions: HEK293 ACTOne CNG channel cells, membrane potential fluorescence; series mostly up to 22.9 µM
Sequence of 3',5'-cyclic-AMP phosphodiesterase 4B (Homo sapiens) (Q07343 whole entry, looked up): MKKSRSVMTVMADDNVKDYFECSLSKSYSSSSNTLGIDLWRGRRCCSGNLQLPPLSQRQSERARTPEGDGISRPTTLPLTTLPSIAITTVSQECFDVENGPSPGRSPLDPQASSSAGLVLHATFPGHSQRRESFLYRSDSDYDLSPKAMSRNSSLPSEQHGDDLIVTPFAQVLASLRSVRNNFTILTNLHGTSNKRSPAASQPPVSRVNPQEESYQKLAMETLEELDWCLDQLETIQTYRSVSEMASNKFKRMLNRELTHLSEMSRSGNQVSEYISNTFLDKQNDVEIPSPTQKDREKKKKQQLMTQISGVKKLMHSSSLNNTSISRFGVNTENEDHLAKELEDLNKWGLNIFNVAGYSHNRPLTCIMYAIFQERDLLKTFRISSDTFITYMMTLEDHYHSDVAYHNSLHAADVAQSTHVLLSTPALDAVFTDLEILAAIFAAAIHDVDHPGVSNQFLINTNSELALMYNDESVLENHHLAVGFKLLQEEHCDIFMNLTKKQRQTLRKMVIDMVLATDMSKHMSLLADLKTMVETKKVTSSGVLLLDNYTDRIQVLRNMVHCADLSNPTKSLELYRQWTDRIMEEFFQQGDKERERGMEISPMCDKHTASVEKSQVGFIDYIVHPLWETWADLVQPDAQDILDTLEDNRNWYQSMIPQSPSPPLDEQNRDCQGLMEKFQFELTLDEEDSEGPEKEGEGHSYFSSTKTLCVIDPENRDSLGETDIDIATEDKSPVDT
In short: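 The readout is membrane depolarisation from a cAMP-sensing CNG channel, detected with a potential dye at ex 535/em 590. Cells were HEK293-derived (endogenous PDE-IV) at 1000 cells/well, titrated up to 22.9 uM final.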

[8] = target: Mitogen-activated protein kinase 10 (Mus musculus) (UniProt Q61831); test: JNK3 AlphaScreen Assay (AID 530); conditions: JNK3 lysate, c-Jun phosphorylation; series mostly up to 57.1 µM;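 also: kinase came from lysate of stimulated human HepG2 cells; signal reports phosphorylation of biotinylated GST-cJun 1-79 at Ser73 with 10 µM ATP; % is scaled to controls: 0 for no effect and ±100 for the full control effect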
In short: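 Biotinylated GST-cJun(1-79) served as substrate for JNK3 in HepG2 lysates stimulated with IL-1beta and TNF-alpha. ATP was 10 uM final, pH 7.6. Ser73 phosphorylation was quantified by AlphaScreen (680 nm excitation).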

[9] = Stat Signaling Pathway (AID 446); conditions: ME-180 SIE beta-lactamase reporter, IL-6 stimulated, 5 h; at 7.69 µM (top of the series) unless noted;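 also: ME-180 cervical cancer cells given 40 pM IL-6 alongside compound; SIE-controlled beta-lactamase reporter measured as 460/530 nm FRET emission ratio; % is scaled to controls: 0 for no effect and ±100 for the full control effect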
In short: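 Emission at 460 and 530 nm (excitation 405 nm) reports SIE-controlled beta-lactamase in ME-180 cells. Cells received compound with 40 pM IL-6 for 5 hrs at 37 C; data scaled between 300 pM IL-6 and 125 nM JAK-inhibitor controls.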

[10] = qHTS Assay for Identification of Small Molecule Agonists for Hypoxia Response Element Signaling Pathway (AID 914; active = well fitted activation curve with a large enough effect in the signal ratio, with a control signal flat, not every such curve was filed as active; the % refers to the signal ratio; also: % of control where 0% means no effect); conditions: ME-180 (cervical carcinoma) HRE-bla reporter, beta-lactamase ratio, CoCl2, 17 h; stronger effect = higher value
In short: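 Compounds in a titration series were added to ME-180 reporter cells alongside an EC50 level of CoCl2. After 17 hours, beta-lactamase activity was read as the 460nm/530nm emission ratio of CCF4, giving AC50 values.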

[11] = target: Tyrosyl-DNA phosphodiesterase 1 (Homo sapiens) (UniProt Q9NUW8); test: Confirmation Assay for Inhibitors of Tyrosyl-DNA Phosphodiesterase (TDP1) (AID 489007; active = well fitted curve in the direction sought with a large enough effect; an effect the other way counts as inactive or inconclusive; also: potency is read from the fitted curve at half-maximal effect; nearly all actives have a fitted effect of over 40% in size); conditions: recombinant human TDP1 enzymatic activity, dose-response
Sequence of Tyrosyl-DNA phosphodiesterase 1 (Homo sapiens) (Q9NUW8 whole entry, looked up): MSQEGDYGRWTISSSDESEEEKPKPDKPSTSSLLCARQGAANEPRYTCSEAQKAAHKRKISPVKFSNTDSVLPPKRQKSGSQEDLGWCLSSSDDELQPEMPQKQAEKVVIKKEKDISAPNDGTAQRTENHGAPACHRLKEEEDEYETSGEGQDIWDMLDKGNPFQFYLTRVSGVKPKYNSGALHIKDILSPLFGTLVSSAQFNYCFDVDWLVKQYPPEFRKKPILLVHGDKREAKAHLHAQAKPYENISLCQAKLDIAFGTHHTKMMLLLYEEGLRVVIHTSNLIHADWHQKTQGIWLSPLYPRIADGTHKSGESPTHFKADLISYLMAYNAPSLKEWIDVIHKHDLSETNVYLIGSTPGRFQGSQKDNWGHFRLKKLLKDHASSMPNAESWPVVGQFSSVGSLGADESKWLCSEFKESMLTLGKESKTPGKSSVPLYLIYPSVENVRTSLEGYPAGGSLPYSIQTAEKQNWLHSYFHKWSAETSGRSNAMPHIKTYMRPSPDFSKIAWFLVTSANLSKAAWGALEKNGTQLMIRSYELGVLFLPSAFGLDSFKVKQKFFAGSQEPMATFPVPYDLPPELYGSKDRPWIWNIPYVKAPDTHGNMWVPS
In short: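 AlphaScreen read-out: streptavidin donor and anti-FITC acceptor beads (10 ug/ml) bind intact substrate, so Tdp1 removal of tyrosine-FITC lowers signal. Enzyme 1 nM, substrate 15 nM, 5 min reaction at room temperature after 15 min compound preincubation.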

[12] = target: Cytochrome P450 2C9 (Homo sapiens) (UniProt P11712); test: qHTS Assay for Inhibitors and Substrates of Cytochrome P450 2C9 (AID 883; active = well fitted curve in the direction sought with a large enough effect; an effect the other way counts as inactive or inconclusive; also: % is scaled to controls: 0 for no effect and ±100 for the full control effect; nearly all actives have a fitted effect of over 60% in size); conditions: recombinant CYP2C9, luciferin-H luminescence, 60 min; series mostly up to 57.1 µM
In short: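 A luminogenic readout tracked human CYP2C9 (10nM) converting deoxyluciferin (100uM, at KM) in 25mM KPO4 during 60 min at 37C with regenerated NADPH. Values normalized to 57uM sulphaphenazole as complete inhibition.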

[13] = target: Cytochrome P450 2D6 (Homo sapiens) (UniProt P10635); test: qHTS Assay for Inhibitors and Substrates of Cytochrome P450 2D6 (AID 891; active = well fitted curve in the direction sought with a large enough effect; an effect the other way counts as inactive or inconclusive; also: nearly all actives have a fitted effect of over 60% in size; also: potency is read from the fitted curve at half-maximal effect); conditions: recombinant CYP2D6, luciferin-ME EGE luminescence; series mostly up to 11.4 µM
Sequence of Cytochrome P450 2D6 (Homo sapiens) (P10635 whole entry, looked up): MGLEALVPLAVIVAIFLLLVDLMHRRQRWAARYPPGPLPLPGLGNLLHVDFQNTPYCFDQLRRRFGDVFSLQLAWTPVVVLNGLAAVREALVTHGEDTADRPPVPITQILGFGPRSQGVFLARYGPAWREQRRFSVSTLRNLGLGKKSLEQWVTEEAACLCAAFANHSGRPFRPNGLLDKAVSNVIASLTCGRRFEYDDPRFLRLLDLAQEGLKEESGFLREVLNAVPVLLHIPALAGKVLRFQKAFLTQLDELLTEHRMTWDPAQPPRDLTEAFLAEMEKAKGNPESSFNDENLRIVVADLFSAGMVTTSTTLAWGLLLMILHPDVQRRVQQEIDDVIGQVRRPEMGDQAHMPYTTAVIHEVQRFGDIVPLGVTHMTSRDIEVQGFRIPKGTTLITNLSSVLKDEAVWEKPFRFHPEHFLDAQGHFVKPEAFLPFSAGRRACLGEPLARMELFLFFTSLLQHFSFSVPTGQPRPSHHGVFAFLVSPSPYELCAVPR
In short: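 Luminescent read-out of luciferin formed by 5 nM human CYP2D6 demethylating 30 uM Luciferin-ME EGE (Km level) over 60 min at room temperature after NADPH regeneration addition. Data normalized to full inhibition by 1.43 uM quinidine.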

[14] = target: Cytochrome P450 2C19 (Homo sapiens) (UniProt P33261); test: qHTS Assay for Inhibitors and Substrates of Cytochrome P450 2C19 (AID 899; active = well fitted curve in the direction sought with a large enough effect; an effect the other way counts as inactive or inconclusive; also: nearly all actives have a fitted effect of over 60% in size; also: potency is read from the fitted curve at half-maximal effect); conditions: recombinant CYP2C19, luciferin-H EGE luminescence; series mostly up to 11.4 µM
Sequence of Cytochrome P450 2C19 (Homo sapiens) (P33261 whole entry, looked up): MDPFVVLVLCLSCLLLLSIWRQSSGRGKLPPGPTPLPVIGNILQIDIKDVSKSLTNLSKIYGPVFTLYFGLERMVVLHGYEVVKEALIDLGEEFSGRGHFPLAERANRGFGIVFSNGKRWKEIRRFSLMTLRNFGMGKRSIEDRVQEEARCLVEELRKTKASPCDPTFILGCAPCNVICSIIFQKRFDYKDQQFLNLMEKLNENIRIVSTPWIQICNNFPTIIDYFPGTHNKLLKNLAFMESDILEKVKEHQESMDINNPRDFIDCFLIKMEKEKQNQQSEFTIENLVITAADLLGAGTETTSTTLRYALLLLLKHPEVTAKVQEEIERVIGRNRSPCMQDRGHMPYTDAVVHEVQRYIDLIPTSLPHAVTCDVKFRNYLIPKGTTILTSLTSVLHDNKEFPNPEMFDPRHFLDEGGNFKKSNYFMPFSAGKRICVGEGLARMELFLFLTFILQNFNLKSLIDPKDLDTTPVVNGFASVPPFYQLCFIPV
In short: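 NADPH-dependent conversion of Luciferin-H EGE (10uM, at KM) by 5nM enzyme in 50mM KPO4, 60 min at 37C following 10 min compound preincubation. Stopped with luciferin detection buffer; luminescence read after 20 min.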

[15] = target: Cytochrome P450 3A4 (Homo sapiens) (UniProt P08684); test: qHTS Assay for Activators of Cytochrome P450 3A4 (AID 885; active = well fitted curve in the direction sought with a large enough effect; an effect the other way counts as inactive or inconclusive; also: nearly all actives have a fitted effect of over 65% in size); conditions: recombinant CYP3A4, Luciferin-PPXE luminescence, 60 min; series mostly up to 57.1 µM
Sequence of Cytochrome P450 3A4 (Homo sapiens) (P08684 whole entry, looked up): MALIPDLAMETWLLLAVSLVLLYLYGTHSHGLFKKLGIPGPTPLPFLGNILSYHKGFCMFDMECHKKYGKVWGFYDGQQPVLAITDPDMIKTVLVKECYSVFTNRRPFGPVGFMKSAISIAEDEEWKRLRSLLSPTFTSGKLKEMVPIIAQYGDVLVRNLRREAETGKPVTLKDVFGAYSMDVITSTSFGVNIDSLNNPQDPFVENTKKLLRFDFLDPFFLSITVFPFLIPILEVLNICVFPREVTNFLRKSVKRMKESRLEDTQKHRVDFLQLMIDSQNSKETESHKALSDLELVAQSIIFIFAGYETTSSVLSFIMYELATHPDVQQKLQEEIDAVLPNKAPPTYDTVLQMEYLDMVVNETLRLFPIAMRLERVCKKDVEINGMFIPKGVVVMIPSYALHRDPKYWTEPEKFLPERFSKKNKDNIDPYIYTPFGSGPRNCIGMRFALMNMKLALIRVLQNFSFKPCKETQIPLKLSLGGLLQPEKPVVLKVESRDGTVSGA
In short: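 Activators are scored by enhanced luminescence from CYP3A4 conversion of luciferin-PPXE (25uM, equal to KM) to luciferin, after 60 min at RT with an NADPH-regenerating system.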

Compound	Potency [1] [µM]	activity change, negative = inhibition [2] [%]	Potency [3]	activity change, negative = inhibition [4] [%]	Potency [5] [µM]	Potency [6] [µM]	outcome [7]	activity change, negative = inhibition [8]	activity change, negative = inhibition [3]	activity, negative = inhibition [9] [%]	activation [10] [%]	Potency [11]	activity change, negative = inhibition [12]	Potency [13]	Potency [14]	activity change, positive = activation [15]
O=C(NCP(=O)(O)O)c1cccnc1	> 11.4	23.1	inactive	5.87	> 46	> 9.22	inactive	–	–	–	–	–	–	–	–	–
C[As+](C)(c1ccc(Br)c([N+](=O)[O-])c1)c1ccc(Br)c([N+](=O)[O-])c1.O=[N+]([O-])O	> 11.4	10.5	inactive	-2.2	> 46	> 9.22	inactive	-0.633% [at 11.4 µM]	–	–	–	–	–	–	–	–
O=[N+]([O-])c1cc(-c2ccc([As](=O)(O)O)cc2)ccc1[As](=O)(O)O	> 11.4	3.12	–	–	> 46	> 9.22	inactive	2.81% [at 11.4 µM]	-10.9% [at 2.29 µM]	1.81	1.51	89.1 µM (active)	–	–	–	–
CN[C@H]1[C@H](C)O[C@@H](O[C@@H]2C/C=C(/C)C/C(C)=C\C=C/CC[C@@H](C)CNC(=O)/C=C\C=C/[C@H]2C)C[C@@H]1O	> 11.4	-6.3	inactive	–	> 46	> 9.22	inactive	1.47% [at 11.4 µM]	–	-1.24	–	–	-5.72% [at 11.4 µM]	inactive	inactive	–
Oc1ccc(CCNCc2cc3c(cc2Br)OCO3)cc1	> 11.4	-4.32	1 µM (active)	-17	> 46	–	inactive	0.159% [at 11.4 µM]	–	9.31	-17.8	–	–	0.316 µM (active)	5.01 µM (active)	-36.4% [at 11.4 µM]
CC(C)[C@]1(O)[C@@H](OC(=O)c2ccc[nH]2)[C@]2(O)[C@@]3(C)C[C@@]4(O)O[C@@]5([C@H](O)[C@@H](C)CC[C@]35O)[C@]2(O)[C@]41C	> 11.4	3.13	–	3.93	> 46	–	inactive	0.163% [at 11.4 µM]	-17.2% [at 2.29 µM]	-4.77	12.8	–	–	–	–	–
O=S(=O)(O)/C(=C\c1ccccc1)c1ccccc1 (tested in a mixture with another compound)	> 11.4	4.77	–	11.5	–	–	inactive	4.57% [at 11.4 µM]	-29% [at 2.29 µM]	7.2	–	–	–	–	–	–
CCOC(=O)[C@@H]1[C@@H]2c3ccccc3-c3ccccc3[C@H]2C[C@H]1O	> 11.4	-11.4	0.631 µM (active)	2.27	> 46	> 9.22	inactive	-2.11% [at 11.4 µM]	–	–	–	–	–	–	2 µM (active)	–
O=C(O)CS(=O)(=O)C(c1ccccc1)c1ccccc1	> 11.4	-6.22	–	-2.65	> 46	> 9.22	inactive	–	-15.7% [at 2.29 µM]	–	–	–	–	–	inactive	–
COc1cc2ccccc2c2cc([N+](=O)[O-])oc12	> 11.4	3.54	0.126 µM (active)	–	> 46	> 9.22	inactive	16.5% [at 11.4 µM]	–	16.1	–	–	–	–	–	–
CN(C)CCCc1cccnc1	> 11.4	3.48	–	16.7	> 46	–	inactive	3.96% [at 11.4 µM]	-10.2% [at 2.29 µM]	–	–	–	–	–	–	–
C[C@@H]1CC[C@@H]2N(C1)C[C@H]1[C@@](O)([C@H](O)C[C@]3(O)[C@H]4CC[C@H]5[C@]6(O)O[C@]4(C[C@]13O)[C@@]5(C)CC[C@@H]6O)[C@@]2(C)O	> 11.4	0.655	inactive	4.97	> 46	–	inactive	4.3% [at 11.4 µM]	–	-1.33	–	–	–	–	–	–
Nc1nnnn1CCO	> 11.4	7.2	6.31 µM (active)	8	> 46	–	inactive	3.27% [at 11.4 µM]	–	12	12.2	–	–	–	–	–
